Screens: PubChem BioAssay, Center for Chemical Genomics, University of Michigan
The entries come from a sample that favours hits as a whole.
Dicer inh = blocks human Dicer maturation of pre-miR-21. cat-ELCCA pre-miR-21 Dicer processing, chemiluminescence; active compounds read high. z-score at 25 µM. 47,000 compounds, 6% hits; in the data active means z-score above about 3, passing the limit was not always enough;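 further: plate controls were vehicle for no effect and no enzyme for full effect; higher signal means more uncleaved substrate so more Dicer inhibition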
Target sequence (Q9UPY3 whole entry, looked up): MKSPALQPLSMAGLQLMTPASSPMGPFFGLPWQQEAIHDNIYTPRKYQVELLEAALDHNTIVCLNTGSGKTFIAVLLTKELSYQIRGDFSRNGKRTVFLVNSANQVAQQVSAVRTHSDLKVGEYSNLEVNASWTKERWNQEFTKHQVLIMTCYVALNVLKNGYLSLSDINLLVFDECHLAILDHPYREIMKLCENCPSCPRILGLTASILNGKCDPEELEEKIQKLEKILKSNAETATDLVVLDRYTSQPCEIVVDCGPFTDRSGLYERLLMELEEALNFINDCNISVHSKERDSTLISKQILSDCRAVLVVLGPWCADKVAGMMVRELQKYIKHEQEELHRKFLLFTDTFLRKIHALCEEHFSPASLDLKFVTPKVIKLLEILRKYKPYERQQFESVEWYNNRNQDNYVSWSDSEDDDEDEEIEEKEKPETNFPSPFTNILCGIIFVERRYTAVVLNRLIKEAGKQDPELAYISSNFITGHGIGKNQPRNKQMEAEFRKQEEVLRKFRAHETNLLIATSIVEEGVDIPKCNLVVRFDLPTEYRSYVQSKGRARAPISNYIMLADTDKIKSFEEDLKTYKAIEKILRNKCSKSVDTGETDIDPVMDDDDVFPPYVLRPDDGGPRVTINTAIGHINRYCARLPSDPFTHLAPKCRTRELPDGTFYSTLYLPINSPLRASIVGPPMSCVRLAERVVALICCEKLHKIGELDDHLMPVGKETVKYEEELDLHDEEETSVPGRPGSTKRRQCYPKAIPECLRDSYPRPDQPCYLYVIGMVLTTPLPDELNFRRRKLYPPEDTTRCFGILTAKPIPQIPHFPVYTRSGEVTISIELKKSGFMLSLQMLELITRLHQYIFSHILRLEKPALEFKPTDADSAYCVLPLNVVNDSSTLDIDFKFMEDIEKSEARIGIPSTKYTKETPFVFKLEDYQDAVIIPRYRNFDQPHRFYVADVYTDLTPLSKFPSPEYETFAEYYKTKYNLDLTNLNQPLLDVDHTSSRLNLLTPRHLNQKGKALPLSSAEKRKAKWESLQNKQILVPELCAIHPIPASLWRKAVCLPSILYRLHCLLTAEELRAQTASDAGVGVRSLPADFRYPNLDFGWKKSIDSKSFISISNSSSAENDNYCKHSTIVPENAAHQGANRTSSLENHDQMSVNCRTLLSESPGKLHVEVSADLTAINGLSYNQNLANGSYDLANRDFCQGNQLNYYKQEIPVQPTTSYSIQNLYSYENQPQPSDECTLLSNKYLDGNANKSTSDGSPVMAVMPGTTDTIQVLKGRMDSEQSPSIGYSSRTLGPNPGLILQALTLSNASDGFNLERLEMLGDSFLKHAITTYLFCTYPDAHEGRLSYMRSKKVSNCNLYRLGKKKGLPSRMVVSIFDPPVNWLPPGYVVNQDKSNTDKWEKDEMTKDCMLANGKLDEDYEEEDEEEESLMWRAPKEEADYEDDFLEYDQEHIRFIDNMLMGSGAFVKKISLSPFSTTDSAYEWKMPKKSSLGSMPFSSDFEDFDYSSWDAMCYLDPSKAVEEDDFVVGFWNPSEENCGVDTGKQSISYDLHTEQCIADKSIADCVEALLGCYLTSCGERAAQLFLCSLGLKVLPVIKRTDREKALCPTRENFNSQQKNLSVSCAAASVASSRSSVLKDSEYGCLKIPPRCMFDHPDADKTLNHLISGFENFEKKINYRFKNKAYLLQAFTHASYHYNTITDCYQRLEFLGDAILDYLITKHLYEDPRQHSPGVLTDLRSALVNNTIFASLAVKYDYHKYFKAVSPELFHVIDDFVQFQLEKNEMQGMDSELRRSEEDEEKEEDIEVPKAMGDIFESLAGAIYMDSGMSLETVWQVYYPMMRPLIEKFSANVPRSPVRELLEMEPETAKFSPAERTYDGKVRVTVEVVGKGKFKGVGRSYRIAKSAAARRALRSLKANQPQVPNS
* marks the source's active call; other numbers are inactive results.

SMILES | Dicer inh
CC[n+]1c(/C=C/c2ccc(N(C)C)cc2)ccn1-c1ccccc1 | 3.3*
CC(=O)Nc1ccc(NC(=O)c2nccnc2C(=O)O)cn1 | -0.06
CC1(C)CC(=O)C2=C(C1)N(c1ccc(S(N)(=O)=O)cc1)C(N)=C(C#N)C2c1ccc(Cl)cc1 (centres undefined) | -1.2
CCOC(=O)c1ccc(Oc2nc(NC)nc(SC)n2)cc1 | 5.6*
Cc1ccc(C)c(NS(=O)(=O)c2ccc3c4c(cccc24)C(=O)N3)c1 | 2.6
Cn1cc(C(=O)c2ccc(Cl)cc2)cc1/C=C(\C#N)C(=O)c1ccco1 | 0.42
CC1c2ccsc2CCN1C(=S)NC(=O)c1ccc(C(C)(C)C)cc1 (centres undefined) | -1.3
COc1ccc(NC(=O)c2cc3n(n2)C(C(F)(F)F)CC(c2ccco2)N3)cc1OC (centres undefined) | -0.8
Cc1csc(NC(=O)Nc2ccc(C(F)(F)F)cc2)c1 | -0.6
Cc1ccc(/C(O)=C2\C(=O)C(=O)N(CCCN3CCOCC3)C2c2ccc(F)cc2)cc1 (centres undefined) | -0.14
Cc1nc(-c2ccccc2)nc2sc(C(=O)c3ccc(Cl)cc3)c(C)c12 | -1
CCOC(=O)c1c(C)c(C#N)c(NC(=O)c2ccc(Cl)cc2Cl)n1-c1ccccc1 | -1
COc1ccc2c(c1)-c1nc(NC(=O)c3ccco3)sc1CC2 | 5*
O=c1c(=O)n2c(nn1Cc1ccccc1Cl)sc1ccccc12 | -1.3
CCOC(CC(=O)NNC(=O)Nc1cccc(C(F)(F)F)c1)OCC | 0.46
CCN(CC)CC(=O)Nc1cc(C)nn1-c1ccccc1 | 1.6
O=C(NNC(=O)c1sccc1OCc1ncc(C(F)(F)F)cc1Cl)Nc1ccc(Cl)cc1 | -0.32
COc1cc(/C=N/NC(=S)Nc2ccc(F)cc2)ccc1OS(C)(=O)=O | 0.68
COc1ccccc1NC(=O)CSc1cc(C(F)(F)F)cc(C(F)(F)F)c1 | 23
CCn1c2c(c(=O)[nH]c1=O)C(c1cccc3ccccc13)C1=C(N2)c2ccccc2C1=O (centres undefined) | 3.4*
Cc1ccc(C(=O)n2nc(C)c(Sc3ncccn3)c2C)cc1 | -0.27
O=c1onc(-c2cccc(Cl)c2)n1-c1ccccc1 | 0.23
O=C(Nc1nc2n(n1)C(c1ccc(Cl)cc1)C=C(c1ccccc1)N2)c1cccs1 (centres undefined) | 1.6
Fc1cc2[nH]c(=S)[nH]c2cc1Cl | 4.2*
Cc1nc2ccccn2c1-c1csc(Nc2ccc(S(N)(=O)=O)cc2)n1 | 4.3*
SMILES | Dicer inh
Cc1onc(-c2ccccc2)c1C(=O)n1cccc1 | -0.05
CN(C)c1ccc(Nc2nc(-c3cccs3)cs2)cc1 | -1
CC1=C(C#N)C(c2ccccc2F)C2=C(CCCC2=O)N1 (centres undefined) | 6.6
COC(=O)/C=C1\SC(=Nc2ccc(C(C)(C)C)cc2)N(c2ccc(C(C)(C)C)cc2)C1=O | 0.81
Cc1ncc(CNS(=O)(=O)c2ccccc2C(F)(F)F)c(N)n1 | -1.3
Nc1nnc(SCC(=O)N2CCc3ccccc3C2)s1 | 1.8
CN=C1NC(=O)CC(C(=O)Nc2ccc(F)cc2)S1 (centres undefined) | 2.4
COc1cc(/C=N/NC(=O)c2sc(=S)n(C)c2N)ccc1O | 3.8*
CCOc1ccc(NC23SCC(=O)C2CCc2ccccc23)cc1 (centres undefined) | -0.71
CC1=C(C(=O)Nc2nc3ccccc3s2)C(c2cccc(Br)c2)C2=C(CCCC2=O)N1 (centres undefined) | 3.2*
CN(C)c1ccc(-c2n[nH]c(=O)c3ccccc23)cc1[N+](=O)[O-] | 1.4
CC(C)(C)NC(=O)Cn1c(=O)oc2ccc(Cl)cc21 | -1
CCOC(=O)CN1C(=O)C(O)(CC(=O)c2ccc3c(c2)OCO3)c2ccccc21 (centres undefined) | 0.9
COc1ccc(C2CC(=O)C3=C(C2)Nc2ccccc2NC3c2ccc(F)c(Br)c2)cc1 (centres undefined) | 5.2*
COC(CNC(=S)Nc1cc(Cl)c(Cl)cc1Cl)OC | -0.66
O=C(/C=C1/NCCS1)c1ccc(Cl)cc1 | 3.8*
COc1ccc(-c2cc(OC(=O)c3cccs3)c3c(C)oc(C)c3c(=O)c2)cc1 | 4.3*
COC(=O)c1scc(C)c1NNC(=O)C(F)(F)F | 0.22
COc1cccc(OC)c1NC(=O)NC(=O)c1c(OC)c(Br)cc([N+](=O)[O-])c1OC | 8.8
CCC/C(O)=c1\c(=O)nc2ccc(Cl)c3c2=c1c1ccccc1c3=O | -0.45
CCc1n(CC(O)COc2ccccc2OC)c2ccccc2[n+]1C (centres undefined) | -0.3
O=C1CC(c2nc3ccccc3n2Cc2ccccc2Cl)CN1c1ccccc1 (centres undefined) | 4*
CC(C)(C)NNC(=S)Nc1cc(Cl)ccc1Cl | 2.1
COCCn1c2c(c(=O)[nH]c1=O)C(c1ccccc1C)C1=C(N2)c2ccccc2C1=O (centres undefined) | -3.6
CCOC(=O)C1(C(F)(F)F)N=C(N(C)C)Oc2c1c(C)nn2-c1ccccc1 (centres undefined) | -1.8
SMILES | Dicer inh
c1ccc2c(c1)nc(N1CCCCC1)c1nncn12 | 1.3
COc1nccc(C(F)(F)F)c1C(=O)NCc1c(Cl)cc(Cl)cc1Cl | -0.34
CC(C)(C)OC(=O)NCCNC(=O)Nc1ccccc1C(F)(F)F | -0.78
Cc1coc(C)c1C(=O)CC1(O)C(=O)N(CCc2ccccc2)c2ccc(Br)cc21 (centres undefined) | -0.43
Nc1ccc(Oc2ccc(F)cc2F)nc1 | -0.45
N#Cc1c(-c2cccs2)c2c([nH]c1=O)CCCC2 | -1.1
O=C(Nc1ncc(Cc2ccc(Cl)cc2)s1)c1cc2ccccc2c(=O)o1 | -0.71
N#Cc1ccc(CNC(=S)Nc2ccccc2Cl)cc1 | 1.5
CCOC(=O)c1[nH]c2ccc(F)cc2c1N | 2.5
CNC(=O)C(CC(C)C)NC(=O)OC(C)(C)C (centres undefined) | -0.45
CCOc1ccc(C2C3=C(CC(C)(C)CC3=O)Nc3cc4c(cc32)OCO4)cc1 (centres undefined) | 2.9
CC1=C(C#N)C(c2cc3c(cc2Br)OCO3)C2=C(CC(c3ccc(Cl)cc3)CC2=O)N1 (centres undefined) | 0.09
CC(C)(C)NC(=S)NNC(=O)c1ccc(-c2ccc(Cl)cc2)s1 | -0.16
CCCCCn1c(C2CC(=O)N(c3ccccc3)C2)nc2ccccc21 (centres undefined) | 5.3*
CCOC(=O)c1c(NC(=O)Oc2ccccc2)sc2c1CCC2 | -0.88
Cc1[nH]nc2c1C(c1ccc(OC(=O)N3CCOCC3)cc1)C(C#N)=C(N)O2 (centres undefined) | -1.4
CCOC(=O)c1c(C)n(CCO)c2ccc(O)cc12 | 1.9
CN(C(=O)Nc1ccccc1)n1cnc2ccsc2c1=O | 5.4*
CCCC(=O)c1ccc(NC(C)=O)cc1O | 0.35
Cc1ccc(-c2nc(NC(=O)c3ccccc3)sc2C)cc1Cl | 0.94
CCOC(=O)C1=C(N)Oc2cc(O)ccc2C1c1ccc(F)cc1F (centres undefined) | 0.45
COc1ccc(C2CC(=O)C3=C(C2)Nc2ccccc2NC3c2ccc(OC(C)=O)c(OC)c2)cc1 (centres undefined) | 1.6
COC(=O)c1ccc(C(=O)OC)nc1 | 3.9*
O=C(c1cc2n(n1)C(C(F)(F)F)CC(c1ccc(Br)cc1)N2)N1CCCCC1 (centres undefined) | 1.2
Cc1nc2cc(NCc3ccco3)ccc2n1C | 1.9
CCOC(=O)c1c(NC(=O)Nc2cccc(Cl)c2)sc2c1CCC(C)C2 (centres undefined) | -0.47
CCc1ccc(C2C3=C(CCCC3=O)Nc3c2c(=O)n(C)c(=O)n3C)cc1 (centres undefined) | 2.5
COc1ccc2[nH]c(=O)c(-c3noc(-c4ccccc4C)n3)cc2c1 | 0.08
CCOC(=O)c1c(C)csc1NC(=O)/C(C#N)=C/c1ccc(O)cc1 | 0.68
